In PubChem BioAssay AID1014 (NMMLSC, 2008) one finds inhibition of mean fluorescence and inhibition of percent positive cells data, which are given here for 39 molecules.

Active and inactive are the calls of the source. Rule as the data show it: active = inhibition of mean fluorescence above about 33%; inactive = the rest.

This experiment can be described thus: quorum sensing inhibitors in bacterial reporter, SAR follow-up, flow cytometry, SAR analogs (AID 1014).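 Also: Staphylococcus aureus RN6390 with RNAIII-GFP reporter stimulated by AIP; bacteria incubated with compound for 3 hours at 37 °C.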 Particulars: at 20 µM, stronger effect = higher value; inhibition of percent positive cells: flow cytometry fluorescence, measured here: percent reporter-positive cells. A general note: Flow cytometry measures light scatter and fluorescence of single cells or particles in a stream.

As for `CCc1ccc(S(=O)(=O)c2nnn3c2nc(Nc2ccc(Oc4ccccc4)cc2)c2cc(Cl)ccc23)cc1`, the inhibition of mean fluorescence is -16.6% (inactive) and the inhibition of percent positive cells is -0.1%.
For the molecule `O=C(NCC(c1cccnc1)N1CCN(c2ccc(F)cc2)CC1)C1CC1` (stereo not drawn), the inhibition of mean fluorescence is -43% (inactive) and the inhibition of percent positive cells amounted to 0.1%.
Consider `CCc1c(C(=O)c2ccccc2)oc2c(C)c3oc(=O)cc(C)c3cc12`, for which the inhibition of mean fluorescence is -0.6% (inactive) and the inhibition of percent positive cells was -1.3%.
The matching figures for `Cc1cc(Nc2ccccc2C(=O)O)n2ncnc2n1`: -29.1% (inactive) and -0.3%.
In the case of `N#Cc1c(NC(=O)CN2C(=O)c3ccccc3C2=O)oc(-c2ccccc2)c1-c1ccccc1`, the inhibition of mean fluorescence is 41.7% (active) and the inhibition of percent positive cells was 0.2%.
Regarding `CN=C1NC(=O)CC(C(=O)Nc2ccc3ccccc3c2)S1` (stereo not drawn), the inhibition of mean fluorescence is -1.7% (inactive) and the inhibition of percent positive cells is -0.3%.
For `Cc1cc(C)cc(Nc2c(F)c(F)c(F)c(F)c2C(=O)O)c1`, the inhibition of mean fluorescence is 14% (inactive) and the inhibition of percent positive cells is -0.2%.
On to `N#Cc1c(NC(=O)c2cc3ccccc3c(=O)o2)sc2c1CCCCCC2`, for which the inhibition of mean fluorescence was -18.3% (inactive) and the inhibition of percent positive cells came to 0.2%.
Consider `Cc1c(Nc2c(C(=O)O)cc([N+](=O)[O-])cc2[N+](=O)[O-])c(=O)n(-c2ccccc2)n1C`, for which the inhibition of mean fluorescence was -3.7% (inactive) and the inhibition of percent positive cells was -0.4%.
With `COc1ccc(S(=O)(=O)c2nnn3c2nc(Nc2ccccc2)c2ccccc23)cc1`, the inhibition of mean fluorescence is -22.4% (inactive) and the inhibition of percent positive cells was 0.4%.
On to `COc1ccc(Nc2nc3c(S(=O)(=O)c4ccc(C)cc4)nnn3c3ccccc23)cc1`, for which the inhibition of mean fluorescence is 4.9% (inactive) and the inhibition of percent positive cells is -0.8%.
`O=C(NCC(c1cccnc1)N1CCN(c2ccc(F)cc2)CC1)c1ccc(F)cc1` (stereo not drawn): the inhibition of mean fluorescence was -11.6% (inactive) and the inhibition of percent positive cells was -0.2%.
With `O=C(NC1CCCC1)C(c1cc2c(cc1[N+](=O)[O-])OCO2)N1CCN(C2CCCCC2)CC1` (stereo not drawn), the inhibition of mean fluorescence was -24.8% (inactive) and the inhibition of percent positive cells was -1.4%.
In the case of `O=C(NC1CCCC1)C(c1cc2c(cc1[N+](=O)[O-])OCO2)N1CCCC1` (stereo not drawn), the inhibition of mean fluorescence was -3.7% (inactive) and the inhibition of percent positive cells is -0.1%.
Turning to `Cc1oc2ccc(O)cc2c1C(=O)O`, the inhibition of mean fluorescence was -20.2% (inactive) and the inhibition of percent positive cells was -0.5%.
Regarding `CC(=O)c1cc2c(cc1NC(=O)CN1CCOCC1)OCO2`, the inhibition of mean fluorescence is -26.1% (inactive) and the inhibition of percent positive cells is -1%.
For the molecule `O=C(NC1CCCC1)C(c1cc2c(cc1[N+](=O)[O-])OCO2)N1CCOCC1` (stereo not drawn), the inhibition of mean fluorescence was -11.5% (inactive) and the inhibition of percent positive cells is -0.1%.
Take `N#Cc1c(NC(=O)COC(=O)CN2C(=O)c3ccccc3C2=O)sc2c1CCCC2`: the inhibition of mean fluorescence is -2.3% (inactive) and the inhibition of percent positive cells was -0.2%.
Regarding `CC1CCN(CC2CCN(C(=O)Nc3ccc4c(c3)OCCO4)CC2)CC1`, the inhibition of mean fluorescence was -3.7% (inactive) and the inhibition of percent positive cells was 0%.
`CC(=O)c1c(C)oc2ccc(O)cc12`: the inhibition of mean fluorescence was -5.9% (inactive) and the inhibition of percent positive cells was -1.1%.
The matching figures for `COc1cccc(Nc2c(F)c(OC)c(F)c(F)c2C(=O)O)c1`: -6.6% (inactive) and 0%.
The matching figures for `COc1ccc(NC(=O)C(c2cc3c(cc2[N+](=O)[O-])OCO3)N2CCCC(C)C2)cc1` (stereo not drawn): 29.6% (inactive) and -0.9%.
On to `COc1ccc(CC(=O)Nc2oc(-c3ccccc3)c(-c3ccccc3)c2C#N)cc1OC`, for which the inhibition of mean fluorescence is 20% (inactive) and the inhibition of percent positive cells was -0.5%.
The like results for `CCc1ccc(Nc2nc3c(S(=O)(=O)c4ccccc4)nnn3c3ccccc23)cc1` were, in that order, 20.8% (inactive) and -1.2%.
As for `CC1CCN(C(C(=O)NC2CCCC2)c2cc3c(cc2[N+](=O)[O-])OCO3)CC1` (stereo not drawn), the inhibition of mean fluorescence is -5.4% (inactive) and the inhibition of percent positive cells was -1%.
Consider `CC1CCCN(C(C(=O)NC2CCCC2)c2cc3c(cc2[N+](=O)[O-])OCO3)C1` (stereo not drawn), for which the inhibition of mean fluorescence was 14.5% (inactive) and the inhibition of percent positive cells was -1.7%.
Consider `O=C(NCC(c1cccnc1)N1CCN(c2ccc(F)cc2)CC1)c1ccccc1` (stereo not drawn), for which the inhibition of mean fluorescence is 10% (inactive) and the inhibition of percent positive cells was -0.2%.
Take `Cc1ccc(Nc2c(C(=O)O)cc([N+](=O)[O-])cc2[N+](=O)[O-])cc1Cl`: the inhibition of mean fluorescence is -19.5% (inactive) and the inhibition of percent positive cells was -0.4%.
Take `COc1ccc(CC(=O)Nc2oc(-c3ccccc3)c(-c3ccccc3)c2C#N)cc1`: the inhibition of mean fluorescence was 42.6% (active) and the inhibition of percent positive cells was 1.3%.
Turning to `COc1c(F)c(F)c(C(=O)O)c(Nc2cc(C)cc(C)c2)c1F`, the inhibition of mean fluorescence was -29.1% (inactive) and the inhibition of percent positive cells is -2%.
For the molecule `Cc1nnc(N2CCCC(C(=O)Nc3ccc4c(c3)OCO4)C2)c2nn(-c3ccccc3)c(C)c12` (stereo not drawn), the inhibition of mean fluorescence is -10.1% (inactive) and the inhibition of percent positive cells is 0%.
As for `CN(C)c1ccc(Nc2c(C(=O)O)cc([N+](=O)[O-])cc2[N+](=O)[O-])cc1`, the inhibition of mean fluorescence was 10.4% (inactive) and the inhibition of percent positive cells stood at 5.2%.
As for `COc1ccc(N2CCN(C(CNC(=O)c3ccc(F)cc3)c3cccnc3)CC2)cc1` (stereo not drawn), the inhibition of mean fluorescence is -63.3% (inactive) and the inhibition of percent positive cells is -1.5%.
For the molecule `O=C(NCC(c1cccnc1)N1CCN(c2ccccc2)CC1)c1cccs1` (stereo not drawn), the inhibition of mean fluorescence is 47.7% (active) and the inhibition of percent positive cells turned out to be 1.1%.
Take `Cc1[nH]nc(Nc2ccccc2C(=O)O)c1[N+](=O)[O-]`: the inhibition of mean fluorescence is 0.1% (inactive) and the inhibition of percent positive cells worked out at 0.2%.
The matching figures for `CCOc1ccc(Nc2nc3c(S(=O)(=O)c4ccc(C(C)C)cc4)nnn3c3ccccc23)cc1`: -3.7% (inactive) and -0.1%.
With `CC(C)(C)c1ccc(S(=O)(=O)c2n[nH]n3c2nc(=O)c2ccccc23)cc1`, the inhibition of mean fluorescence was 13.3% (inactive) and the inhibition of percent positive cells was -1.8%.
On to `Cc1ccc(Nc2nc3c(S(=O)(=O)c4ccc(C(C)(C)C)cc4)nnn3c3ccccc23)cc1`, for which the inhibition of mean fluorescence was -38.2% (inactive) and the inhibition of percent positive cells is -1%.
With `Cc1ccc(S(=O)(=O)c2nnn3c2nc(Nc2ccc(C(C)C)cc2)c2ccccc23)cc1`, the inhibition of mean fluorescence is 12.6% (inactive) and the inhibition of percent positive cells was -1.7%.
